This note sets out measurements from PubChem BioAssay (Tox21).

The source made the active and inactive calls. The call rests on the fitted dose curve; in most records, active means well fitted activation curve with a large enough effect in the repeat runs; inconclusive means weak or mixed curves; inactive means flat fitted curve, though single readings scatter.

The test is described as follows: A CellTox Green Cytotoxicity Assay to monitor cytotoxicity in HEK293 cells - 0 hour (AID 1224869). Further: nearly all actives have a fitted effect of over 50% in size. Particulars: CellTox Green fluorescence; series mostly up to 76.8 µM. An excerpt: National Center for Advancing Translational Sciences [NCATS]
NIH Chemical Genomics Center [NCGC]
U.S. Environmental Protection Agency [EPA]
National Institutes of Environmental Health Sciences [NIEHS]
National Toxicology Program [NTP]
Cell-based models are critical for drug discovery. Determining the natural cytotoxic effects resulting from test compounds is an essential research activity. A CellTox Green Cytotoxicity Assay to monitor cytotoxicity in real time of continues cell culture during 40 hours of the compound treatment was used to screen Tox21 10K library compounds in Hek293 cells. CellTox Green Cytotoxicity Assay is a nonlytic, homogeneous, biofluorescent method to measure cytotoxicity in cell culture after experimental manipulation. The assay system uses a proprietary asymmetric cyanine dye that is excluded from viable cells but preferentially stains the dead cell's DNA. […] Viable cells produce no appreciable increases in fluorescence. Therefore, the fluorescence signal produced by the binding interaction with dead cell DNA is proportional to cytotoxicity.
The mixture of Hek293 cell suspension and reagents were dispensed at 600cells/6 ul/well in 1536-well tissue culture treated black solid bottom plates using a Multidrop dispenser. After the assay plates were incubated at a 37 C/5% CO2 incubator for 5 hours, 23 nL of compounds dissolved in DMSO, positive and negative controls was transferred to the assay plate by a pintool work station. The plates were incubated at 37 C for 40 hours. The fluorescence intensity were measured at 0h, 8h, 16h, 24h, 32h and 40h time points using ViewLux plate reader during compound treatment.
Consider `c1ccc(Oc2ccccc2)cc1`, for which the result was inactive.
As for `O=S(=O)(O)c1ccccc1`, the molecule was called inactive.
As for `CC(=O)CCC=C(C)C`, the molecule was called inactive.
In the case of `O=[N+]([O-])c1ccc2nc[nH]c2c1`, the outcome was inactive.
Take `CCCCC(C=O)CC` (stereo not given): the molecule was classed as inactive.
In the case of `NCCCCCCN`, the molecule was called inactive.
In the case of `CCCCCCC=O` it was “inactive”; in that of `CC(C)c1cccc(C(C)C)c1`, “inactive”; in that of `CCCCCCCCCCCCCCCC(=O)OC(C)C`, “inactive”.
Take `CCNc1cccc(C)c1`: the molecule was called inactive.
In the case of `CC(C)(C)c1cc(Cc2cc(C(C)(C)C)c(O)c(C(C)(C)C)c2)cc(C(C)(C)C)c1O` it was “inactive”; in that of `Cc1ccc(S(=O)(=O)N=C=O)cc1`, “inactive”.
In the case of `CC(=O)OCc1ccco1` it was “inactive”; in that of `CC(C)OC(=O)COc1ccc(Cl)cc1Cl`, “inactive”.
In the case of `CCO[Si](CCCN)(OCC)OCC` it was “inactive”; in that of `OCc1ccccc1`, “inactive”; in that of `CNC(=S)N(C)C`, “inactive”.
Consider `CC(C)CC(C)O` (stereo not given), for which the outcome was inactive.
For the molecule `CCNc1ccccc1`, the molecule was classed as inactive.
Turning to `COCCCN`, the call was inactive.
To `CC1(C)NC(=O)NC1=O` belongs “inactive”; to `C=Cc1ccc(C)cc1`, “inactive”; to `COc1ccc(C)cc1N`, “inactive”.
To `O=C(O)/C=C/C(=O)O` belongs “inactive”; to `Cc1ccc(C(C)C)c(O)c1`, “inactive”.
As for `CCOC(=O)n1ccn(C)c1=S`, the molecule was called inactive.
In the case of `COCCOC(=O)c1ccccc1C(=O)OCCOC`, the call was inactive.
To `CCCCCCO` belongs “inactive”.
On to `CCCCCCCCCCCC(=O)OC`, for which the outcome was inactive.
In the case of `CN1C(=O)CC[C@H]1c1cccnc1` it was “inactive”; in that of `CC(=O)CC(C)(C)O`, “inactive”.
To `CC(=O)OCCOC(C)=O` belongs “inactive”; to `Cc1ccc([N+](=O)[O-])cc1S(=O)(=O)O`, “inactive”; to `CC(=O)OCc1ccccc1`, “inactive”.
As for `CN(C)c1ccc(Cc2ccc(N(C)C)cc2)cc1`, the molecule was classed as inactive.
To `O=C1C(c2[nH]c3ccccc3c2O)=Nc2ccccc21` belongs “inactive”; to `C=C(C)[C@H]1CC=C(C)C(=O)C1`, “inactive”; to `COc1ccc(N)c(C)c1`, “inactive”.
To `CC(=O)OC1CC(C)OC(C)O1` (stereo not given) belongs “inactive”.
In the case of `N#Cc1ccccc1` it was “inactive”.
